From PubChem
Sampled rows, rich in hits. Any-hit rate of the full collection: about 2.3%.
HTT aggregate = mutant huntingtin aggregation inhibition. Potency, µM (doses to about 46.1 µM), for the others: at the highest dose activity change, negative = inhibition, hits mostly inhibitors. PC12 HttQ103-GFP aggregates, Acumen cytometry, 40 h. 220,000 tested, 1.1% active. AID 1688; note: potency is the fitted concentration of half-maximal effect; % is set by controls: 0 for no effect and ±100 for the full control effect; nearly all actives have a fitted effect of over 60% in size
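PC12 cells stably carrying ecdysone-inducible HTT exon 1 Q103–GFP were induced with tebufenozide (100 nM final) and treated with library compounds in titration. GFP aggregates in lysates were counted by laser scanning cytometry.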
Coupling enz = inhibits coupling enzyme system, counter-screen for aldolase hits; coupling enzyme system counterscreen, AmpLite Red fluorescence; activity change, negative = inhibition, % at 58.2 µM, hits read low; 290,000 tested, 0.67% active; AID 2472; in the data active = activity change below about -30%; note: % is set by controls: 0 for no effect and ±100 for the full control effect
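Coupling enzymes only (glyceraldehyde-3-phosphate) + compound, at 57.5 uM final, 10 min RT; add substrate/coupling/AmpLite Red mix, 20 min RT; fluorescence ex 525/em 598 nm. Actives flag coupling-system interference.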
RGS12 GoLoco inh = RGS12 GoLoco-Gai1 interaction inhibition. P63096. Gai1:RGS12 GoLoco peptide FP, rhodamine, 10 min. Potency, µM (doses to about 61.6 µM), inactives show top-dose activity, negative = inhibition, hits mostly inhibitors. 230,000 tested, 0.44% active. AID 880; active = well fitted inhibition curve with a large enough effect, not every such curve was filed as active; inactive = no such curve, though single readings can be large or run the other way; note: potency is the fitted concentration of half-maximal effect; % is set by controls: 0 for no effect and ±100 for the full control effect; nearly all actives have a fitted effect of over 30% in size
Target sequence (P63096 whole entry, looked up): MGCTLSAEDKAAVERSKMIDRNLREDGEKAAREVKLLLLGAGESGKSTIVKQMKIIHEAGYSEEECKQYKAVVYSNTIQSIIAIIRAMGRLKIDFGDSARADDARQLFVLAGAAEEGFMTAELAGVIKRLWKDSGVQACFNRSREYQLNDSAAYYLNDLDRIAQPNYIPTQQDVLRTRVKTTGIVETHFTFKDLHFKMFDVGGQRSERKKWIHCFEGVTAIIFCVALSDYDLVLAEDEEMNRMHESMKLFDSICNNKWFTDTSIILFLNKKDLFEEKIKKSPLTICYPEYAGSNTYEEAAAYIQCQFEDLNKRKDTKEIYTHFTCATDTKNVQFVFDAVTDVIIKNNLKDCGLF
VDR inh = blocks the human vitamin D receptor; 400,000 tested, 0.93% active; Potency, µM, for inactives: max response, negative = inhibition, actives largely listed as inhibitors; VDR-SRC2-3 peptide fluorescence polarization, 2 h; P11473; note: potency is the fitted concentration of half-maximal effect; % is set by controls: 0 for no effect and ±100 for the full control effect
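The screen uses fluorescence polarization to detect compounds that interfere with recruitment of the SRC2-3 coactivator peptide to VDR; plates are read after 2 h at room temperature.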
KDM4E inh = JMJD2E (human) inhibition; B2RXH2; JMJD2E catalytic domain, FDH-coupled NADH fluorescence (FDH is formaldehyde dehydrogenase); Potency, µM (series often up to 57.1 µM), inactives show at the highest dose activity change, negative = inhibition, most hits filed as inhibitors; 230,000 tested, 1.6% active; AID 2147; active = well fitted inhibition curve with a large enough effect, not every such curve was filed as active; inconclusive = small, poorly fitted or top-dose-only effect, or another doubt; inactive = no such curve, though single readings can be large or run the other way;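 note: potency is the fitted concentration of half-maximal effect; 0% = wells with enzyme and -100% = buffer wells without enzyme; nearly all actives have a fitted effect of over 50% in size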
Target sequence (B2RXH2 1-337 limits assumed): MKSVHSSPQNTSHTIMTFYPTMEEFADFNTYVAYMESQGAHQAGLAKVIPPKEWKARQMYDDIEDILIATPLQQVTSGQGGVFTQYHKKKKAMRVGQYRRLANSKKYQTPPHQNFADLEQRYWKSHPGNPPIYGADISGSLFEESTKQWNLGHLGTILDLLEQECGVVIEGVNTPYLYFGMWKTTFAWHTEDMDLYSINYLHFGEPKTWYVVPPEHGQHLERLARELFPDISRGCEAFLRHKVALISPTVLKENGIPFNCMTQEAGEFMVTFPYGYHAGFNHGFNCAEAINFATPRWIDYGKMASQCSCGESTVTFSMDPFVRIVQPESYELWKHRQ
HTT ATP protect = cytoprotection in Huntington HTT-Q103 PC12 cell model. Potency, µM (series often up to 56.4 µM), without a hit: cytoprotection (ATP increase), actives largely listed as activators. 230,000 tested, 0.14% active. PC12 HTT-Q103 induced, cytoprotection, ATP luminescence, 40 h; note: potency is the fitted concentration of half-maximal effect; % of control where 0% means no effect; nearly all actives have a fitted effect of over 45% in size
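ATP quantification (ATPlite) reports survival of PC12 cells in which tebufenozide, 100 nM final, switches on Htt exon 1 with 103 glutamines linked to GFP; compounds are titrated.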
* hit, by the source's call; ! = not active in a repeat; [ ] = dose if it differs, or a comment. Unless noted, calls come from the whole dose curve; as a rule, active = well fitted curve in the direction sought with a large enough effect; inconclusive = small, poorly fitted or top-dose-only effect, or another doubt; inactive = no such curve, though single readings can be large; an effect the other way counts as inactive or inconclusive.

`COc1ccc(-c2csc(NC(=O)c3ccccc3NS(=O)(=O)c3ccc(F)c(F)c3)n2)cc1` gave HTT aggregate 2.5µM*, Coupling enz -1, RGS12 GoLoco inh 2%, VDR inh -6%, KDM4E inh inconclusive and HTT ATP protect -66%[10 µM].
NC(N)=NCCSSCCN=C(N)N was read as HTT ATP protect -7%[1.9 µM].
For CCn1cc(/C=C(\NC(=O)c2ccccc2F)C(=O)NCCCn2ccnc2)c2ccccc21 the results were Coupling enz -2 and VDR inh 13%.
Screening CCS(=O)(=O)c1ncc(Cl)c(C(=O)Nc2ccc(C)cc2)n1 returned Coupling enz 0 and VDR inh 16µM*.
For COc1ccc(-n2c(-c3ccccc3)nnc2-c2ccc(Cl)cc2)cc1 the results were HTT aggregate 13%, Coupling enz 11, RGS12 GoLoco inh -5%, VDR inh 0%, KDM4E inh -1% and HTT ATP protect 4%.
Nc1[nH]c(=O)[nH]c(=O)c1N=Cc1ccccc1 was read as VDR inh 71µM*.
`Cc1ccc(NC(=O)Cn2cc(C(=O)c3ccco3)c3ccccc32)cc1C` gave VDR inh -8%.
For CCOC(=O)c1cc([N+](=O)[O-])cc([N+](=O)[O-])c1Sc1ncnc2nc[nH]c12 the results were VDR inh 50µM*.
`O=C(CCC(=O)Nc1ccc(F)cc1)N/N=C/c1cccc(Br)c1` gave Coupling enz -31* and VDR inh 18%.
For Cc1ccc([N+](=O)[O-])cc1N=C1C(=O)Nc2ccccc21 the results were Coupling enz 3 and VDR inh 25µM*.
For Cc1ccc(NC(=O)c2cc(N3C(=O)C=CC3=O)ccc2N2CCOCC2)cc1Cl the results were HTT aggregate inconclusive, Coupling enz -3, RGS12 GoLoco inh 2%, VDR inh 45µM* and KDM4E inh -1%.
Cc1ccc(CNc2ncnc3cc(Cl)ccc23)o1 was read as HTT aggregate 13µM*, Coupling enz -1, RGS12 GoLoco inh 4%, VDR inh -10%, KDM4E inh 5% and HTT ATP protect -10%.
For O=C(N/N=C/c1cn(-c2ccccc2)nc1-c1cc2ccccc2o1)c1ccncc1 the results were HTT aggregate 10µM*, Coupling enz -4, RGS12 GoLoco inh 12%, VDR inh -6%, KDM4E inh -19% and HTT ATP protect 11%[10 µM].
COc1ccc(-c2cn3c(n2)sc2cc(C(=O)Nc4c(C)cccc4C)ccc23)cc1 was read as VDR inh 6%.
For Cc1nc(Nc2ccc(Cl)cc2Cl)sc1C(=O)Nc1ccccc1 the results were HTT aggregate inconclusive, Coupling enz -8, RGS12 GoLoco inh 0%, VDR inh -17%, KDM4E inh inconclusive and HTT ATP protect 15%[10 µM].
Screening Cc1ccc(NCCC(=O)c2cccc([N+](=O)[O-])c2)cc1 returned HTT aggregate inconclusive, Coupling enz 1, RGS12 GoLoco inh -7%, VDR inh -29%, KDM4E inh -7% and HTT ATP protect 13%[10 µM].
Screening COc1ccccc1-c1cncnc1Nc1ccc(F)cc1 returned Coupling enz 3, RGS12 GoLoco inh -10%, VDR inh -14%, KDM4E inh 6% and HTT ATP protect -7%.
`Oc1cccc(C=Nc2cccc3ccccc23)c1O` gave Coupling enz -14 and VDR inh 28µM*.
`Cc1cccc(NCc2ccc(O)c3ncccc23)c1C` gave HTT aggregate 8%[9.22 µM], Coupling enz -3, RGS12 GoLoco inh 5%, VDR inh inconclusive, KDM4E inh -14% and HTT ATP protect 13%[10 µM].
For CC(Sc1nnnn1-c1ccc(Cl)cc1)C(=O)NCC(=O)Nc1ccc(F)c(F)c1F (stereo unspecified) the results were HTT aggregate 6%, Coupling enz 1, RGS12 GoLoco inh 7%, VDR inh 2%, KDM4E inh -10% and HTT ATP protect 43%[0.074 µM].
Screening Cn1cc(CN2CCc3c([nH]c4ccccc34)C2C2CCCCC2)cn1 (stereo unspecified) returned HTT aggregate 15%[9.22 µM], Coupling enz -3, RGS12 GoLoco inh 1%, VDR inh -18%, KDM4E inh 20µM* and HTT ATP protect 2%[10 µM].
For COc1cccc(C(=O)Nc2cccc(C(=O)NCC(C)C)c2)c1 the results were HTT aggregate 3.2µM*, Coupling enz -2, RGS12 GoLoco inh 5%, VDR inh -11%, KDM4E inh 0% and HTT ATP protect -5%[10 µM].
Screening CC1(c2nnc(Cc3ccccc3)o2)CC(c2ccc(OC(F)(F)F)cc2)=NO1 (stereo unspecified) returned VDR inh -4%.
Screening COC(=O)[C@@]1(Cc2ccc(OC)cc2)[C@H]2c3cc(C(=O)N(C)C)n(Cc4cc(C)n(C)n4)c3C[C@H]2CN1C(=O)c1ccccc1 returned Coupling enz -1, RGS12 GoLoco inh -8%, KDM4E inh 12% and HTT ATP protect -1%.
Screening CCN(CC)S(=O)(=O)c1ccc(Oc2ccccc2)cc1 returned HTT aggregate 16µM*, Coupling enz 1, RGS12 GoLoco inh 8%, VDR inh 7%, KDM4E inh 7% and HTT ATP protect -9%.
COc1ccc(C(=O)CCN2CCN(c3ccccc3F)CC2)cc1 was read as HTT aggregate 31%, Coupling enz 1, RGS12 GoLoco inh -3%, VDR inh 22µM*, KDM4E inh 2% and HTT ATP protect -50%.
`Cc1ccc(CNC(=O)c2cc(=O)c3cc(C)cc(C)c3o2)cc1` gave VDR inh -3%.
O=c1[nH]c(NCCO)c(N=Cc2ccccc2)c(=O)[nH]1 was read as VDR inh -28%.
